Bioassay records as filed in PubChem BioAssay.
CBX7 AlphaScr = CBX7 chromodomain binding inhibitors, primary screen, biochemical, AlphaScreen; Chromobox protein homolog 7 (Homo sapiens), O95931; AlphaScreen His6-CBX7 / biotin-H3K27me3 peptide binding; active compounds read low; normalised signal (fraction of DMSO) (test concentration not listed); actives 1.1% (n = 66,000); in the data active means normalised signal below about 0.5
Target sequence (O95931 whole entry, looked up): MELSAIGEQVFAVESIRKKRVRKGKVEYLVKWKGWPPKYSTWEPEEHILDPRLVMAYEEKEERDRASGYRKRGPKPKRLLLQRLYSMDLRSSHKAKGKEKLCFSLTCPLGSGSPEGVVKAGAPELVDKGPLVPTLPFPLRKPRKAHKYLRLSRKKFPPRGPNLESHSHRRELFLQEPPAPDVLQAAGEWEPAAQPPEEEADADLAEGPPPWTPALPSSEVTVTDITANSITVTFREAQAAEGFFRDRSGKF
Large screens that a line does not name were inactive. This excerpt belongs to a sample that is enriched for hits.

O=C(CCCN1C(=O)c2cccnc2C1=O)Nc1cccc(Cl)c1	none
CCCCc1nc2ccccc2c(NC(=O)CN2CCN(C(=O)c3ccco3)CC2)c1CCC	none
CCN(CC)S(=O)(=O)c1ccc(C(=O)Nc2nc3ccc4nc(C)sc4c3s2)cc1	none
COc1ccc(CCNC(=O)C2CCN(S(=O)(=O)c3cccc4cccnc34)CC2)cc1OC	none
N#Cc1c(NC(=O)c2cc(-c3ccc(Br)cc3)on2)sc2c1CCCC2	none
O=C(C1CCC1)N1CCc2cc(S(=O)(=O)NCCN3CCOCC3)ccc21	none
CCOC(=O)N1CCc2c(sc(NCc3c[nH]c4ccccc34)c2C(=O)Nc2ccccc2OCC)C1	none
CCOC(=O)c1cnc2c(C)cc(C)cc2c1Nc1ccc(C)c(Cl)c1	none
Fc1ccccc1-c1nc(-c2ccccc2)c(-c2ccc(Sc3ccccc3)cc2)[nH]1	none
CCOc1ccccc1NC(=O)CSc1nccn1-c1cccc(Cl)c1	CBX7 AlphaScr 0.29
O=C(CN1CCN(Cc2ccc(Cl)cc2)C1=O)NCCCN1CCCC1	none
O=C(CCc1nc2sc3c(c2c(=O)[nH]1)CCCC3)NCCc1c[nH]c2ccccc12	none
Cc1ccc(Nc2nc(-c3c(C)nc4sccn34)cs2)cc1	none
Cc1ccc(C)c2[nH]c(=O)c(CCNC(=O)COc3ccccc3)cc12	none
Oc1c(C(Nc2ccccc2)c2ccccc2)ccc2cccnc12 (configuration not stated)	CBX7 AlphaScr 0.237
COc1cc(OC)c(NC2c3ccccc3C(=O)N2c2ccc(C)cn2)cc1Cl (configuration not stated)	CBX7 AlphaScr 0.41
CCCCOc1ccc(-c2nc3ccccc3c(C(=O)O)c2C)cc1	none
COc1ccc(OC)c(NC(=O)c2c(NCc3cccs3)sc3c2CCC3)c1	none
CCOC(=O)c1cc(-c2ccccc2)n(CCC(=O)N2CCCC(C)C2)c1C (configuration not stated)	none
COc1ccc(-c2nc(-c3cccs3)[nH]c2-c2ccccc2)cc1OC	none
Cc1cc(C)c2c(n1)sc1c(-c3ccccc3)onc12	none
COC(=O)c1c[nH]n2c(NC3CCCCC3)c(-c3ccc(F)cc3)nc12	none
O=C(Cn1nc(Cc2cccnc2)c2ccccc2c1=O)N1CC=C(c2ccccc2)CC1	none
Fc1ccccc1-c1nc(N2CCN(Cc3ccc4c(c3)OCO4)CC2)c2ccccc2n1	none
CCN1CCN(CCCNC(=O)COc2ccc3c(c2)C(=O)CC(C)(C)O3)CC1	CBX7 AlphaScr 0.45
Cc1cc2cc(CCNC(=O)C(C)(C)Oc3ccc(Cl)cc3)c(=O)[nH]c2cc1C	none
CCCN(CCC)S(=O)(=O)c1ccc(C(=O)Nc2nnc(C)o2)cc1	CBX7 AlphaScr 0.083
Clc1ccc(Cc2nnc(-c3ccccc3Cl)o2)cc1	none
Cc1cc(C)cc(-c2nc(-c3ccccn3)no2)c1	none
Cc1ccc(NC2c3ccccc3C(=O)N2c2ccccn2)c(C)c1 (configuration not stated)	none
CCc1nnc(NC(=O)c2ccc(S(=O)(=O)N3CCCCCC3)cc2)o1	CBX7 AlphaScr 0.043
CN1CCN(CCCNC(=O)c2cc(=O)[nH]c3ccc(S(=O)(=O)N4CCCCC4)cc23)CC1	none
CCCNC(=O)C1CCCN(c2nc3ccc(OCC)cc3s2)C1 (configuration not stated)	none
Cc1cc(C)c2nc(SCc3ccccc3)nc(C)c2c1	none
COc1cccc(NC(=O)c2cnn(-c3ccc(C)cc3)c2C2CCN(C(=O)OC(C)(C)C)CC2)c1	none
COC(=O)C1CCN(C(=O)c2c(-c3ccccc3)noc2C)CC1	none
Cc1cccc(NC(=O)CSc2nccn2-c2cccc(Cl)c2)c1C	CBX7 AlphaScr 0.47
O=C(Nc1nnc(C2CC2)o1)c1ccc(S(=O)(=O)N2CCCc3ccccc32)cc1	none
CC1CCN(S(=O)(=O)c2ccc(C(=O)Nc3nnc(C4CC4)o3)cc2)CC1	none
CCOC(=O)c1oc2ccccc2c1NC(=O)c1ccc(S(=O)(=O)N(C)C2CCCCC2)cc1	none
CCOC(CNC(=O)Cn1nc(Cc2cccnc2)c2ccccc2c1=O)OCC	none
Clc1ccc2nc(-c3ccc(N4CCOCC4)cc3)c(Nc3ccc4c(c3)OCO4)n2c1	none
COc1ccc(CN2CC(C(=O)NCc3ccc(F)cc3)CC2=O)cc1 (configuration not stated)	none
COc1ccc(NC(=O)c2ccc3c(c2)C(=O)N(c2cccc(C)c2)C3=O)cc1	none
COc1ccc(OC)c(NC(=O)c2c(NCc3cccs3)sc3c2CCCC3)c1	none
Cc1cccc(-c2nc(Nc3ccc(Cl)c(Cl)c3)c3ccccc3n2)c1	none
COC(=O)c1c[nH]n2c(NC3CCC(C)CC3)c(-c3cccc(C)c3)nc12 (configuration not stated)	CBX7 AlphaScr 0.24
COC(=O)c1c[nH]n2c(=O)c(Cc3ccc(C)cc3)c(C)nc12	none
COc1ccc(Nc2c(-c3ccccn3)nc3ccc(C)cn23)cc1	CBX7 AlphaScr 0.06
CC(C)n1cnc2cc(NCc3ccncc3)ccc21	none
CCCN1CCN(CCCNC(=O)COc2ccc3c(c2)C(=O)CC(C)(C)O3)CC1	none
COc1cc(Nc2nc(-c3cccc(C)c3)nc3ccccc23)cc(OC)c1	none
Cc1sc(Nc2ccccc2F)nc1-c1ccccc1	none
CC1CCN(S(=O)(=O)c2ccc3[nH]c(=O)cc(C(=O)NCCC4=CCCCC4)c3c2)CC1	none
Cc1ccc2nc(-c3ccccn3)c(Nc3ccc(F)cc3)n2c1	CBX7 AlphaScr 0.21
COc1cccc(C(=O)Nc2nc3c(s2)Cc2c(Br)ccc(OC)c2-3)c1	none
CN(CCNC(=O)c1cc(=O)[nH]c2ccc(S(=O)(=O)N3CCCCCC3)cc12)Cc1ccccc1	none
COc1ccc(OC)c(NC2c3ccccc3C(=O)N2c2ccccn2)c1 (configuration not stated)	none
Cc1ccc([N+](=O)[O-])cc1-c1[nH]c(-c2ccccc2F)nc1-c1ccccc1	CBX7 AlphaScr 0.473
CC(C)n1cnc2cc(NCc3cccc4ccccc34)ccc21	CBX7 AlphaScr 0.25
CCOc1cc2c(cc1OCC)C1C(C(=O)Nc3ccccc3CC)c3ccccc3C(=O)N1CC2 (configuration not stated)	none
COc1ccc(N2CCN(c3nc4cccnc4s3)CC2)cc1	none
CCOc1ccc2nc(N3CCCC(C(=O)N4CCN(c5ccc(OC)cc5)CC4)C3)sc2c1 (configuration not stated)	none
O=C(Nc1ncc(Cc2ccccc2Cl)s1)c1cccc2ccccc12	none
C=CCNC(=O)Cc1c(C)n(C(=O)c2ccc(Cl)cc2)c2ccc(OC)cc12	none
COc1ccc(CCNC(=O)c2cc(-c3cccc(O)c3)on2)cc1OC	none
CCc1nnc(NC(=O)c2cccc(S(=O)(=O)N3CCCCCC3)c2)s1	none
Cc1ccc(NC(=O)c2ccc(CNc3c(NC4CCCC4)c(=O)c3=O)cc2)c(C)c1	none
CCOc1ccc(NC(=O)c2c(NCc3cccs3)sc3c2CCCCC3)cc1	CBX7 AlphaScr 0.44
COCCNc1nc(-c2ccccc2F)nc2ccccc12	none
Cc1ccc(N2C(=O)c3ccccc3C2Nc2ccc(Cl)cc2Cl)nc1 (configuration not stated)	none
C=CCN1C(=O)C(O)(CC(=O)c2ccncc2)c2cc(Br)ccc21 (configuration not stated)	none
CCOC(=O)c1cnc2ccc(OCC)cc2c1Nc1ccc2c(c1)OCO2	CBX7 AlphaScr 0.42
COc1cccc(CNC(=O)c2ccc3nc(N4CCC(C)CC4)sc3c2)c1OC	none
